Screens as filed in PubChem BioAssay.
C diff HTS – inhibitors of Clostridium difficile growth; Clostridium difficile clinical isolate growth, OD600, 24 h; active compounds read low; growth activity, negative = inhibition, % at 16 µg/mL (by protocol); 86,000 tested, 0.25% active;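 active means mean growth activity at or below -80% and every replicate also at or below -80%; inconclusive means mean at or below -80% but some replicate above -80%; inactive means mean growth activity above -80%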;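 further: 0% = DMSO wells and -100% = levofloxacin 16 µg/mL wells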
T cruzi growth-1 – inhibitors of T. cruzi proliferation. T. cruzi beta-gal in NIH3T3, GalScreen luminescence, 90 h. inhibition, % at 8.34 µM. 77,000 tested, 5.9% active;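 active means mean inhibition above about 93%, with at least 55% of replicates each passing it, limit read from the data, passing the limit was not always enough; inconclusive means only one of those two conditions holds; inactive means neither condition holds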
Pf Dd2 inh – P. falciparum Dd2 growth inhibition; SYBR Green, 72 h; active compounds read low; activity change, % at 10 µM; 94,000 tested, 2.3% active; in the data active means activity change below about -80%; inconclusive means no clear call, values can overlap the other calls
T cruzi growth-2 – blocks T. cruzi growth in NIH3T3 host cells; shares compounds with T cruzi growth-1; T. cruzi beta-gal in NIH3T3, GalScreen luminescence, 90 h; inhibition, % at 8.35 µM; 5,600 tested, 72% active; AID 651739;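 active means mean replicate inhibition above about 95% and at least 55% of replicates individually reaching it, limit read from the data; inconclusive means only one of the two criteria is met; inactive means neither criterion is met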
T cruzi growth-3 – blocks T. cruzi growth in NIH3T3 host cells; shares compounds with T cruzi growth-1; T. cruzi beta-gal in NIH3T3, GalScreen luminescence, 90 h; 5,600 tested, 21% active; AID 651740; inhibition, % at 2.09 µM;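 active means mean inhibition above about 95%, with at least 55% of replicates also reaching it, limit read from the data; inconclusive means meets just one of the two conditions; inactive means meets neither condition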;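 further: plate controls were neutral control median for no effect and positive control median for full effect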
3T3 cytotox – kills mouse NIH/3T3 fibroblasts. cytotoxicity (signal decrease), % at 8.35 µM. shares compounds with T cruzi growth-1. 5,600 tested, 14% active. AID 651742. NIH/3T3 viability, CellTiter-Glo ATP luminescence, 90 h;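 active means mean signal decrease across replicates above about 35% based on untreated-well scatter, with enough replicates individually passing, limit read from the data; inconclusive means no rule stated though some were filed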;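 further: 0% = median of neutral control wells and 100% = median of positive control wells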
NIH3T3 tox 2 – NIH/3T3 (mouse) viability loss; inhibition, % at 24.9 µM; AID 651744; 5,600 tested, 56% active; NIH/3T3 viability, CellTiter-Glo ATP luminescence, 90 h; shares compounds with T cruzi growth-1;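 active means mean loss of cell viability signal at or above a set limit, and enough replicates individually reaching it; inconclusive means meets only the mean limit or only the replicate share; inactive means meets neither condition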;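 further: 0% = median of neutral control wells and 100% = median of positive control wells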
* = called active by the depositor; ? = inconclusive; . = not tested or not shown. Shown are actives, neighbours in structure and some others; about 6.8% of the full set was active somewhere.

SMILES	C diff HTS	T cruzi growth-1	Pf Dd2 inh	T cruzi growth-2	T cruzi growth-3	3T3 cytotox	NIH3T3 tox 2
CCCNC(=O)Nc1ccc2c(c1)OC[C@H](C)N(Cc1ccncc1)C[C@H](C)[C@H](OC)CN(C)C2=O	8	.	15	.	.	.	.
CC(C)C#Cc1ccc([C@H]2[C@@H](CO)N(C(=O)c3ccccn3)[C@H]2C#N)cc1	2	97*	-45	98*	80	15	16
O=C(Nc1cc(F)ccc1F)N1CCCCN2[C@H](C1)[C@H](c1ccc(-c3ccccc3)cc1)[C@@H]2CO	20	99*	-7	108*	61	30	20
C[C@@H]1CCCCO[C@H](CN(C)CC2CCCCC2)[C@@H](C)CN([C@H](C)CO)C(=O)c2cc(NC(=O)CCCN(C)C)ccc2O1	12	-1	-28	.	.	.	.
Cc1ccccc1-c1ccc([C@H]2[C@@H](CO)N3CCCCN(C(=O)NC4CCCC4)C[C@@H]23)cc1	-7	106*	26	108*	93	17	81*
C[C@H]1CN([C@@H](C)CO)C(=O)c2cc(NS(=O)(=O)c3ccc(Cl)cc3)ccc2O[C@@H]1CN(C)Cc1ccc(Cl)c(Cl)c1	43	89	3	.	.	.	.
C[C@@H]1CCCCO[C@@H](CN(C)Cc2ccc(Cl)c(Cl)c2)[C@H](C)CN([C@H](C)CO)C(=O)c2cc(N(C)C)ccc2O1	.	99*	-74	106*	79	-1	103*
C[C@@H]1CN([C@@H](C)CO)C(=O)Cc2cc(NC(=O)CCC(F)(F)F)ccc2O[C@H]1CN(C)C(=O)Nc1ccc2c(c1)OCO2	-9	8	-1	.	.	.	.
OC[C@@H]1[C@H](c2ccc(C#Cc3ccccc3)cc2)[C@H]2CN(CC3CCOCC3)CCCCN12	-5	117*	-54	100*	88	23	105*
COc1cccc(C#Cc2ccc3c(c2)O[C@@H](CN(C)C(C)=O)[C@H](C)CN([C@H](C)CO)S3(=O)=O)c1	-8	74	-58	.	.	.	.
CCC(=O)N1CCCCN2[C@H](CO)[C@H](c3ccc(C#Cc4cccnc4)cc3)[C@H]2C1	-1	101*	11	100*	39	4	-11
C[C@@H]1CN([C@@H](C)CO)C(=O)c2cc(NC(=O)C3CC3)ccc2O[C@H]1CN(C)S(=O)(=O)c1ccc(Cl)cc1	1	62	-55	.	.	.	.
COc1ccc2c3c(n(C)c2c1)[C@H](CO)N(C(=O)Nc1ccc(F)cc1)CC31CCN(C(=O)CC2CC2)CC1	40	.	-71	.	.	.	.
COc1ccc(S(=O)(=O)Nc2cccc3c2O[C@@H](CN(C)S(=O)(=O)c2cn(C)cn2)[C@@H](C)CN([C@H](C)CO)C3=O)cc1	.	-40	-1	.	.	.	.
Cc1noc(C)c1S(=O)(=O)N(C)C[C@@H]1OCCCC[C@H](C)Oc2ccc(NC(=O)Nc3cccc4ccccc34)cc2C(=O)N([C@H](C)CO)C[C@@H]1C	-3	109*	-20	98*	-37	74*	77*
COc1ccc(CN(C)C[C@@H]2OCCCC[C@@H](C)Oc3ccc(NS(=O)(=O)c4ccccc4)cc3C(=O)N([C@H](C)CO)C[C@@H]2C)cc1	-2	-99	-25	.	.	.	.
Cc1ccc(S(=O)(=O)N(C)C[C@H]2Oc3ccc(NC(=O)C4CC4)cc3CC(=O)N([C@@H](C)CO)C[C@@H]2C)cc1	1	44	-34	.	.	.	.
CC(C)C#Cc1ccc2c(c1)O[C@H](CN(C)C(=O)C1CCC1)[C@H](C)CN([C@@H](C)CO)S2(=O)=O	.	67	-1	.	.	.	.
C[C@H]1CN([C@@H](C)CO)C(=O)c2cccc(NC(=O)C3CCCCC3)c2O[C@@H]1CN(C)CC1CC1	-2	37	5	.	.	.	.
C[C@@H]1CN([C@H](C)CO)C(=O)c2cc(NS(=O)(=O)c3cccs3)ccc2O[C@H]1CN(C)Cc1ccc(C(=O)Nc2ccccc2N)cc1	.	92	-46	.	.	.	.
C[C@H]1CN([C@@H](C)CO)C(=O)c2cc(C#CC3CCCCC3)cnc2O[C@@H]1CN(C)C(=O)NC1CCCC1	5	92	-77	.	.	.	.
C[C@@H]1CN([C@H](C)CO)C(=O)c2cc(NS(=O)(=O)c3ccccc3)ccc2O[C@@H](C)CCCCO[C@@H]1CN(C)S(=O)(=O)c1ccc(Cl)cc1	1	?	-74	.	.	.	.
CNC[C@H]1Oc2cc(C#Cc3ccc(F)cc3)ccc2S(=O)(=O)N([C@H](C)CO)C[C@@H]1C	6	.	-64	.	.	.	.
